Composite z-score, z-score and composite Z-score data for five molecules are collected here from PubChem BioAssay.

The source made the active and inactive calls.

For experiment [1], the system named is Human papillomavirus type 1a protein E7 (residues 44-93). Kind of experiment: HPV1a E7 fragment binders on microarrays, primary screen, biochemical, small-molecule microarray, residues 44-93, 635 nm fluorescence (AID 1108).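 Note: E7 fragment applied at 1 µg/mL in TBST for 1 h at 4 C; score combines spot fluorescence with its signal to noise ratio.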 The note with it: small-molecule microarray binding, fluorescence 635 nm; higher = more signal.
Experiment [2] is described as follows: modulators of HCV replicon luciferase signal, primary screen, HCV replication inhibitor project, Huh7 cells, luciferase reporter (AID 1109).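 Note: huh7 hepatoma cells harbouring a luciferase neomycin HCV replicon reporter; luciferase luminescence as measure of HCV replicon replication; test concentration not given here.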 To be noted: 48 h, higher = more signal. For orientation: A replicon is a self-replicating genome or part of one, used to study replication in cells.
Experiment [3] addresses Left-right determination factor 2 (Homo sapiens) (UniProt O00292). Nature of the experiment: LEFTY2 binders on small-molecule microarrays, primary screen, biochemical, small-molecule microarray, 635 nm fluorescence scan (AID 1110). To be noted: LEFTY2 binding, higher = more signal.
The target of experiment [4] is Calmodulin-1 (Homo sapiens) (UniProt P0DP23). Kind of experiment: CALM1 binders on microarrays, EGTA buffer, profiling panel, biochemical, small-molecule microarray, Cy5-labelled CALM1 (AID 1111).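 Note: labelled calmodulin applied in Tris saline Tween buffer holding calcium plus EGTA and DTT.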 To be noted: Cy5-CALM1 binding fluorescence, higher = more signal.
Experiment [5] shares this target. Nature of the experiment: calcium-bound CALM1 binders on microarrays, profiling panel, artefact control for SMM control-protein annotation, biochemical, small-molecule microarray, Cy5-labelled CALM1, plus calcium (AID 1112).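 Note: score merges spot fluorescence with signal to noise from triplicate slides.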 To be noted: Cy5-CALM1 binding fluorescence, higher = more signal.
A short description of experiment [6]: small-molecule microarray binders of probe aWnt5a, primary screen, biochemical, biotinylated probe, 635/667 nm fluorescence (AID 1113).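 Note: score merges 667 nm fluorescence intensity with signal-to-noise per printed feature.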 The note with it: higher = more signal.
Experiment [7] in a line: small-molecule microarray binders of probe aShh, primary screen, biochemical, biotinylated probe, 635/667 nm fluorescence (AID 1114).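 Note: probe is biotin-labelled aShh protein from a stem cell growth factor screen; measures binding of labelled protein to compounds printed on the slide; score merges feature fluorescence at 667 nm with signal-to-noise.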 To be noted: higher = more signal.
A short description of experiment [8]: small-molecule microarray binders of probe aNog, primary screen, biochemical, biotinylated probe, 635/667 nm fluorescence (AID 1115).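 Note: probe is biotinylated aNog protein used at 0.15 µg/mL for 1 h at 4 C; z-score combines 667 nm fluorescence of each spot with its signal to noise.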 The note with it: higher = more signal.
In experiment [9] the target is Torsin-1A-interacting protein 1 (Homo sapiens) (UniProt Q5JTV8). Nature of the experiment: LAP1 binders from COS7 cell lysate, primary screen, small-molecule microarray, 635/667 nm fluorescence (AID 1116). The note with it: COS7-hLAP1 lysate binding, 635 nm fluorescence, higher = more signal.
Sequence of Torsin-1A-interacting protein 1 (Homo sapiens) (Q5JTV8 whole entry, looked up): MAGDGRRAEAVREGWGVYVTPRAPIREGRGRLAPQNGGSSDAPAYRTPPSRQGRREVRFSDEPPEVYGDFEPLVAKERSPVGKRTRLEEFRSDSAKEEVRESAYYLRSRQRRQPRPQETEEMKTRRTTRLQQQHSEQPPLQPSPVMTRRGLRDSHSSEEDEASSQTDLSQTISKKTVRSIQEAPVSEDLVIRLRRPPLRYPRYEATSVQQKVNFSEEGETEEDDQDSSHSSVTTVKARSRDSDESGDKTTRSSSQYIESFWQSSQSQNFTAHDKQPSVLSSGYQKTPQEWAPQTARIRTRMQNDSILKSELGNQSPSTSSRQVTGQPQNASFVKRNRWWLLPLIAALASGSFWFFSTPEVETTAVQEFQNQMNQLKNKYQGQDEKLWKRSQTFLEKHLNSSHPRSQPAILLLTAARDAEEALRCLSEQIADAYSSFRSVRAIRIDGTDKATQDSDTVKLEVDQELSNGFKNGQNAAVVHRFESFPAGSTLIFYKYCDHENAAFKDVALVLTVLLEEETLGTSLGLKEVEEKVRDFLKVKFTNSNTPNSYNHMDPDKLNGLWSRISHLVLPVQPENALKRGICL
The target of experiment [10] is Alpha-bungarotoxin (Bungarus multicinctus) (UniProt P60615). Nature of the experiment: alpha-bungarotoxin binders on microarray, profiling panel, artefact control for SMM control protein annotation, biochemical, small-molecule microarray, Alexa647 label, 635/667 nm fluorescence (AID 1117). To be noted: alpha-BTX-A647 binding fluorescence, higher = more signal.
Sequence of Alpha-bungarotoxin (Bungarus multicinctus) (P60615 whole entry, looked up): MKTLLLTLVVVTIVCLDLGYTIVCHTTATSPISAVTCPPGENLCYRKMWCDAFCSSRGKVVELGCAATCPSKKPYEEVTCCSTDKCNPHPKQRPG
In the next experiment the target is Albumin (Bos taurus) (UniProt P02769). Nature of the experiment: bovine serum albumin binders on microarray, profiling panel, artefact control for SMM control protein annotation, biochemical, small-molecule microarray, Alexa647 label, 635/667 nm fluorescence (AID 1118).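 Note: score merges 667 nm emission intensity and signal-to-noise per printed compound spot.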 The note with it: BSA-A647 binding, fluorescence 635 nm, higher = more signal.
Sequence of Albumin (Bos taurus) (P02769 whole entry, looked up): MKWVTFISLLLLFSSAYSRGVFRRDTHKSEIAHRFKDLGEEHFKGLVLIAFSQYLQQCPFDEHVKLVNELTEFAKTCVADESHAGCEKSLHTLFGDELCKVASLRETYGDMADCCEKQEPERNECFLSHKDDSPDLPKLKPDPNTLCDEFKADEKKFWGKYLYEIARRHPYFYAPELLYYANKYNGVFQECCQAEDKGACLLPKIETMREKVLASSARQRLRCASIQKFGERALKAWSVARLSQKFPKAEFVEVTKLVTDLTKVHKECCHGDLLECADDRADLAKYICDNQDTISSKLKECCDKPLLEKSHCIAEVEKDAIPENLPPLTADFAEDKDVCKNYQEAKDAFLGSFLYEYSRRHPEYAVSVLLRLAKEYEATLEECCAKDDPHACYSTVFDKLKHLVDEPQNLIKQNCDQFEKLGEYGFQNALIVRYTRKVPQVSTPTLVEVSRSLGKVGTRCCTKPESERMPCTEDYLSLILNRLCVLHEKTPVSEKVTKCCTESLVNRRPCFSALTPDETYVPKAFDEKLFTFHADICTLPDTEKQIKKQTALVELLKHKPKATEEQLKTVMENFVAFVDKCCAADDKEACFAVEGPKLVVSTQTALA
Experiment [11] can be described thus: small-molecule microarray binders of probe aXIP, primary screen, biochemical, NeuroSMM set, 635/667 nm fluorescence (AID 1119).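 Note: probe is the protein aXip251-270 applied at 1 µg/mL to compound-printed slides; binding of probe to printed compounds measured as 667 nm fluorescence plus signal to noise.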 To be noted: higher = more signal, called active from +8 up or from −8 down.
Experiment [12] can be described thus: small-molecule binders of probe aNOTCH3, primary screen, biochemical, small-molecule microarray, 635/667 nm fluorescence (AID 1120).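 Note: probe is a biotin-tagged antibody raised against NOTCH3 rather than NOTCH3 protein; score merges spot fluorescence near 667 nm with spot signal to noise.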 The note with it: higher = more signal.
The nature of experiment [13]: small-molecule binders of probe aNOTCH2, primary screen, biochemical, small-molecule microarray, 635/667 nm fluorescence (AID 1121).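 Note: score merges feature fluorescence read at 667 nm with its signal to noise.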 To be noted: higher = more signal.
The target in experiment [14] is Carbonic anhydrase 2 (Homo sapiens) (UniProt P00918). Nature of the experiment: CAII small-molecule binders, profiling panel, biochemical, small-molecule microarray, Alexa647-labelled CAII (AID 1122). The note with it: CAII-A647 binding fluorescence, higher = more signal.
Experiment [15] in a line: COS7 lysate on small-molecule microarray, probe aHis, 635 nm (AID 1123).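 Note: z-score combines 667nm fluorescence intensity with signal-to-noise per printed compound spot.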 The note with it: COS7 cell lysate, fluorescence, higher = more signal.
Experiment [16] can be described thus: compound binding in COS7 lysate, probe aLAP1, primary screen, cell lysate, small-molecule microarray (AID 1124).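 Note: lysate comes from COS7 cells expressing LAP1 and is applied at 0.3 µg/mL; score merges spot fluorescence near 667 nm with signal-to-noise over triplicate slides.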 The note with it: probe aLAP1, fluorescence, higher = more signal.
The subject of the next experiment is Sam68 (KHDRBS1). Nature of the experiment: Sam68 small-molecule binders, primary screen, biochemical, small-molecule microarray, 635 nm fluorescence (AID 1125).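 Note: score merges 667 nm channel intensity with signal to noise over triplicate slides.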 The note with it: small-molecule microarray binding, higher = more signal.
Experiment [17] relates to Chordin-like protein 2 (CHRDL2). Nature of the experiment: CHRDL2 small-molecule binders, primary screen, biochemical, small-molecule microarray, 635 nm fluorescence (AID 1126).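 Note: printed compound slides probed with Chrdl2 protein at 4 µg/mL for 1 h at 4 C; score merges 667 nm emission intensity with signal to noise over three replicate slides.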 To be noted: small-molecule microarray binding, fluorescence 635 nm; higher = more signal.
Experiment [18] deals with Concanavalin-A (Canavalia ensiformis) (UniProt P02866). Nature of the experiment: ConA small-molecule binders, primary screen, artefact control for SMM control protein annotation, biochemical, small-molecule microarray, Alexa647 label, 635 nm (AID 1127).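 Note: z combines 667 nm emission intensity with signal-to-noise across three replicate slides.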 The note with it: ConA-A647 binding fluorescence, higher = more signal.
Sequence of Concanavalin-A (Canavalia ensiformis) (P02866 whole entry, looked up): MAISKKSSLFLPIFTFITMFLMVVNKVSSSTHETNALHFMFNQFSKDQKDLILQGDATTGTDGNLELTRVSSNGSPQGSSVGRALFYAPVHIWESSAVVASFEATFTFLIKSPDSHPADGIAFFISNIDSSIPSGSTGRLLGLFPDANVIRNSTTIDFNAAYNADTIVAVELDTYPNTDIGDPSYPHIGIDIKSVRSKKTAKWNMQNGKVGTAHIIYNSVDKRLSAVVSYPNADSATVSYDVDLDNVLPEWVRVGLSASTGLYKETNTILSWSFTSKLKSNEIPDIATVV

Sequence of Left-right determination factor 2 (Homo sapiens) (O00292 whole entry, looked up): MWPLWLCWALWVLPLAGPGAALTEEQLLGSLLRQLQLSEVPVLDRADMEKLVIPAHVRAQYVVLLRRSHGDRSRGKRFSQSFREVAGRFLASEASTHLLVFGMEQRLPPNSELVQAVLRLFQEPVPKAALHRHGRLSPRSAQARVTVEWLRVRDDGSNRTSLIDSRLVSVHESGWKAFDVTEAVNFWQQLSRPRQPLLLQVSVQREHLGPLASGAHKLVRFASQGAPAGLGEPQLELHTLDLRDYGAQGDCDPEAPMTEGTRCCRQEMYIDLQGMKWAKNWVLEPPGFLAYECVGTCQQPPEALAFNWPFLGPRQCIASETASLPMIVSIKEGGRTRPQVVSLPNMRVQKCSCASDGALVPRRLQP

`O=C(O)C1N=C(c2ccc(OCCCO)cc2)N(c2ccccc2)O1` (stereo not given): the composite z-score in experiment [1] is 1.13; in experiment [3], 0.509; in experiment [4], 0.37; in experiment [5], -0.218; in experiment [6], -0.0478; in [7], -0.0769. Further, the composite z-score was -0.402 in [8]; 0.435 in experiment [9]; 0.447 in [10]; 0.811 in the experiment with Albumin (Bos taurus); 0.0967 in experiment [12]; -0.037 in [13]. Also, the composite z-score in [14] was 0.589; in experiment [15], 0.321; in [16], -0.287; in the experiment with Sam68 (KHDRBS1), 1.3; in [17] it was 0.153; in [18] it was 0.658. The z-score in [2] was -0.643. Moreover, the composite Z-score in experiment [11] is 0.488 (inactive).

`CCOC(=O)C[C@H]1[C@H](OC(=O)c2ccc(-c3ccccc3)cc2)[C@@H](NC(=O)c2ccccc2)c2cc(OCCCO)ccc2N1C(=O)c1ccc2ccccc2n1`: the composite z-score in [1] is 1.29; in experiment [3], -0.196; in experiment [4], 1.2; in experiment [5], 0.963; in experiment [6] it was -0.0643; in experiment [7] it was -0.0011. Moreover, the composite z-score was 0.176 in [8]; 0.629 in experiment [9]; 0.552 in experiment [10]; 0.828 with Albumin (Bos taurus); 0.0069 in experiment [12]; -0.0811 in experiment [13]. The composite z-score in experiment [14] was 0.287; in experiment [15] it was 0.96; in [16], 0.547; in the experiment with Sam68 (KHDRBS1), 1.18; in experiment [17], -0.8; in experiment [18] it was 0.627. For the same molecule, the z-score in [2] is -1.09. Also, in experiment [11], the composite Z-score was 0.21 (inactive).

With `CN(C)C(=O)[C@]1(Cc2ccccc2)N=C(c2ccc(OCCCO)cc2)O[C@@H]1c1ccccc1N=[N+]=[N-]`, the composite z-score in experiment [1] worked out at 1.4; in [3], 0.357; in experiment [4] it was 1.63; in experiment [5] it was 0.393; in experiment [6], 0.0926; in [7] it was 0.398. The composite z-score in experiment [8] was -0.0332; in experiment [9], 2.01; in [10], 1.37; with Albumin (Bos taurus), 0.784; in experiment [12] it was 0.23; in experiment [13], -0.0145. Moreover, the composite z-score in [14] was 0.782; in [15], 2.12; in experiment [16], 0.764; in the experiment on Sam68 (KHDRBS1) it was 1.32; in experiment [17] it was -0.199; in experiment [18] it was 1.1. In addition, the z-score in experiment [2] was -2.58. The composite Z-score in experiment [11] is 0.431 (inactive).

Take `COC(=O)[C@@]1(Cc2ccccc2)[C@H]2c3cc(C(=O)N4CCCC4)n(Cc4ccc(O)c(OC)c4)c3C[C@H]2CN1C(=O)c1ccccc1`: the composite z-score is 1.35 in experiment [1]; -0.943 in [3]; 0.556 in experiment [4]; 0.0466 in experiment [5]; 0.288 in [6]; 1.14 in [7]. In addition, the composite z-score in experiment [8] was 1.11; in [9], 0.53; in experiment [10], -0.142; with Albumin (Bos taurus), 0.638; in experiment [12], 0.63; in experiment [13] it was 0.302. Further, the composite z-score was 0.83 in experiment [14]; 2.37 in experiment [15]; 0.0364 in [16]; 0.008 in the experiment with Sam68 (KHDRBS1); -1.62 in experiment [17]; 0.284 in [18]. For the same molecule, the z-score in experiment [2] was -1.7. Also, the composite Z-score in experiment [11] was -0.0662 (inactive).

Take `C=C(CCCC)C(=O)CC[C@H](OC(=O)c1cccnc1)c1ccc(OCCO)cc1`: the composite z-score was -0.574 in experiment [1]; -0.327 in [3]; -0.556 in [4]; -0.736 in [5]; -0.0455 in experiment [6]; 0.296 in [7]. The composite z-score in experiment [8] is 0.406; in [9], 0.656; in [10], 0.551; with Albumin (Bos taurus) it was 0.0514; in experiment [12], -0.0076; in [13] it was -0.14. Besides, the composite z-score was 0.72 in experiment [14]; -0.0099 in experiment [15]; 0.022 in [16]; 0.567 with Sam68 (KHDRBS1); 0.191 in experiment [17]; -0.421 in [18]. In addition, the z-score in experiment [2] was -3.61. The composite Z-score in [11] is 0.197 (inactive).
